How the values were obtained:
Test in all cases: DAPPL (digital affinity profiling via proximity ligation, sequencing); 10 mM Tris-HCl pH 7.5, 50 mM NaCl, 1 mM DTT, 4% glycerol, room temperature, 30 min; GST-TFs on glutathione beads, 16-mer random dsDNA library, 0.1% formaldehyde crosslink after washing; high values mean tight binding
[1] = target: T1, FLI1 (Homo sapiens, UniProt Q01543 1-452); settings: protein: recombinant; tags: N-terminal GST; dsDNA, one strand shown
T1 sequence: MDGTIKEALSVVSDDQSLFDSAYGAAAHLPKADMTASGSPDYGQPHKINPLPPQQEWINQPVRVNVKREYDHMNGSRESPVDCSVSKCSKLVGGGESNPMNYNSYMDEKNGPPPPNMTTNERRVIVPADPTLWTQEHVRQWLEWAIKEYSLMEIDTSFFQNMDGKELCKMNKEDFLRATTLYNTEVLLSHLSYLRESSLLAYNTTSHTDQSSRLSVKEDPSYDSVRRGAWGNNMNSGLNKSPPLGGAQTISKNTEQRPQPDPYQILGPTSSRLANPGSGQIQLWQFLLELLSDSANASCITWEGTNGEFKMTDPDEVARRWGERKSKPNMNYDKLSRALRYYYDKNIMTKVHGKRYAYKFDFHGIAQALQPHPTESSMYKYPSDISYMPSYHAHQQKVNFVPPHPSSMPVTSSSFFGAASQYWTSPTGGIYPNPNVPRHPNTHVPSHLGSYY
How it was run: (§1)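 Pools of DNA-barcoded human transcription factors, expressed in yeast as GST fusions on glutathione beads and combined with a tag-only sample, were incubated with 200 nmole of a 16-mer random double-stranded DNA library. Incubation took 30 min at room temperature in Tris/NaCl/DTT/glycerol buffer and was followed by washing, 0.1% formaldehyde crosslinking, proximity ligation (BsaI/T4 ligase, 1 h, 37 °C), PCR amplification and sequencing on an Illumina NextSeq500. Binding signal is the ratio of a hexamer's read frequency for a factor to its frequency for the tag-only sample.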

[2] = target: T2, ELK1 (Homo sapiens, UniProt P19419 1-428); settings: protein: recombinant; tags: N-terminal GST; dsDNA, one strand shown
T2 sequence: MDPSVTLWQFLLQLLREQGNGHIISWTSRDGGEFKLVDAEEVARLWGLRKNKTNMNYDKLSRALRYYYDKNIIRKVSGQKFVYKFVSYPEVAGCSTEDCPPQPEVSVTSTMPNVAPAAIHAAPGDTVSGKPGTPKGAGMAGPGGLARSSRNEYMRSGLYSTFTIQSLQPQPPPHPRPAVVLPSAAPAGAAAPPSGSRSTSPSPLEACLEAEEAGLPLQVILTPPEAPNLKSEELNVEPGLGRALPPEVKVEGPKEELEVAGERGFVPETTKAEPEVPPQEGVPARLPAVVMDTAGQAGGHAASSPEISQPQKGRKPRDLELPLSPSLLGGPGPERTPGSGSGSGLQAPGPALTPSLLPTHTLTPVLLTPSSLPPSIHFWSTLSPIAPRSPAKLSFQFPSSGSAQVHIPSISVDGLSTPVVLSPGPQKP
How it was run: as §1

[3] = target: T3, GABPA (Homo sapiens, UniProt Q06546 1-454); settings: protein: recombinant; tags: N-terminal GST; dsDNA, one strand shown
T3 sequence: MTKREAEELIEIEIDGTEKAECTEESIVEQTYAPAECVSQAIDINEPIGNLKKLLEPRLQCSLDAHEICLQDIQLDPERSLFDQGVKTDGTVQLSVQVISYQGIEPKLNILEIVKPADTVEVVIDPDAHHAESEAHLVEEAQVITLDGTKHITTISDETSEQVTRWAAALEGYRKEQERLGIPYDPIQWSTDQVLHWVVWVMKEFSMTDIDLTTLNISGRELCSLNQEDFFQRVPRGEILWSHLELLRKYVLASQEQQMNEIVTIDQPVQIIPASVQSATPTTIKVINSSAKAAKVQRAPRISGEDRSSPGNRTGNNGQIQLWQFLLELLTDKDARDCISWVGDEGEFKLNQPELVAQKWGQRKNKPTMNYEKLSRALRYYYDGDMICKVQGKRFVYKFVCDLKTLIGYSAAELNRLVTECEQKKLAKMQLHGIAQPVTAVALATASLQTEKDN
How it was run: as §1

[4] = target: T4, ERG (Homo sapiens, UniProt P11308 1-479); settings: protein: recombinant; tags: N-terminal GST; dsDNA, one strand shown
T4 sequence: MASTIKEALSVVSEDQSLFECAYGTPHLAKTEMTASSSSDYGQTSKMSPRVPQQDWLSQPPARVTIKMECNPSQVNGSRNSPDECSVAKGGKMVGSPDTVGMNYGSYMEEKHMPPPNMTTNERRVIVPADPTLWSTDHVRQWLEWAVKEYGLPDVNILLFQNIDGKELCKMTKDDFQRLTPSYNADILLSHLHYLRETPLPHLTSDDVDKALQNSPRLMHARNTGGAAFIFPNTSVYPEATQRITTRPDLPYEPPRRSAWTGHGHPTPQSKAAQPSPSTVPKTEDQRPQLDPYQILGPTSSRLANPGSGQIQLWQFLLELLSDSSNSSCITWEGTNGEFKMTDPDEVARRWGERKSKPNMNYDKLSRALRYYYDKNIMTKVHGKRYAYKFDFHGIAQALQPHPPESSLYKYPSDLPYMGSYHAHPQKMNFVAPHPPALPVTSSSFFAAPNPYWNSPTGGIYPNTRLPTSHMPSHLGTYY
How it was run: as §1

[5] = target: ELF1 (Homo sapiens, UniProt P32519 1-619); settings: protein: recombinant; tags: N-terminal GST; dsDNA, one strand shown
How it was run: as §1

[6] = target: T5, EHF (Homo sapiens, UniProt Q9NZC4 1-300); settings: protein: recombinant; tags: N-terminal GST; dsDNA, one strand shown
T5 sequence: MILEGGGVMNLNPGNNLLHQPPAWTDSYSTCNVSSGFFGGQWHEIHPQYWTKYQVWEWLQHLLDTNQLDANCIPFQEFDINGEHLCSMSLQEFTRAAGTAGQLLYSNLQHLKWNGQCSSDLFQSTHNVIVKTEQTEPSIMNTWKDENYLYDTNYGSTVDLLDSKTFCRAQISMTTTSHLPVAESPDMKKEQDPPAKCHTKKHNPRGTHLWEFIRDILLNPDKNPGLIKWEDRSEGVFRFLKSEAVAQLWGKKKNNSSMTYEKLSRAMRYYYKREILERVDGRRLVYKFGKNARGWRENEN
How it was run: as §1

[7] = target: SPI1 (Homo sapiens, UniProt P17947 1-270); settings: protein: recombinant; tags: N-terminal GST; dsDNA, one strand shown
How it was run: as §1

[8] = target: SPIB (Homo sapiens, UniProt Q01892 1-262); settings: protein: recombinant; tags: N-terminal GST; dsDNA, one strand shown
How it was run: as §1

[9] = target: T6, ELK3 (Homo sapiens, UniProt P41970 1-407); settings: protein: recombinant; tags: N-terminal GST; dsDNA, one strand shown
T6 sequence: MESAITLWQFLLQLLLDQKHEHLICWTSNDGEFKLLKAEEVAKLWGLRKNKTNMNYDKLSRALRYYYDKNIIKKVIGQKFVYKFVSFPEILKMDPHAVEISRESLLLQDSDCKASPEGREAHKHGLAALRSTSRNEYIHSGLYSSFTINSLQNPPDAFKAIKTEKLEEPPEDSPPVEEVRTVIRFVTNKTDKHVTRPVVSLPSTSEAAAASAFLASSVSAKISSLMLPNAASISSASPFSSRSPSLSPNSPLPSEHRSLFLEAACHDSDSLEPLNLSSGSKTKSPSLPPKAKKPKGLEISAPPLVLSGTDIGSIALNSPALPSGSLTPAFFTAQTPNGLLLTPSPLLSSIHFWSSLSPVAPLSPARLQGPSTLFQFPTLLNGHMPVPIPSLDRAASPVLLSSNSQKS
How it was run: as §1

[10] = target: T7, FEV (Homo sapiens, UniProt Q99581 1-238); settings: protein: recombinant; tags: N-terminal GST; dsDNA, one strand shown
T7 sequence: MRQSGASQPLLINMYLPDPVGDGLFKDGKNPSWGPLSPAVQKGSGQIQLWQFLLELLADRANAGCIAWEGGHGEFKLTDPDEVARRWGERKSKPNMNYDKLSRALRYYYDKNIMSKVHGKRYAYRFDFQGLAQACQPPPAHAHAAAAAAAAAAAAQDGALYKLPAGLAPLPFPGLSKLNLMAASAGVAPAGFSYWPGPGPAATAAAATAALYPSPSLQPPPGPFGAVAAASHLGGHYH
How it was run: as §1

[11] = target: ETV5 (Homo sapiens, UniProt P41161 1-510); settings: protein: recombinant; tags: N-terminal GST; dsDNA, one strand shown
How it was run: as §1

[12] = target: HSF1 (Homo sapiens, UniProt Q00613 1-529); settings: protein: recombinant; tags: N-terminal GST; chain copies: 3; dsDNA, one strand shown
How it was run: as §1

[13] = target: T8, SPIC (Homo sapiens, UniProt Q8N5J4 1-248); settings: protein: recombinant; tags: N-terminal GST; dsDNA, one strand shown
T8 sequence: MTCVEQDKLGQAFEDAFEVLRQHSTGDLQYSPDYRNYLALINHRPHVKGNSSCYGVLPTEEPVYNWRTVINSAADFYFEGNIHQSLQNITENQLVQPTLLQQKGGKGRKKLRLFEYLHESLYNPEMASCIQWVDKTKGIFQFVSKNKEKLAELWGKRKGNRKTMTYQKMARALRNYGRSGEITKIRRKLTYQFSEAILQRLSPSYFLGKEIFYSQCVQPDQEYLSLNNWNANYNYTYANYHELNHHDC
How it was run: as §1

[14] = target: ELF4 (Homo sapiens, UniProt Q99607 1-663); settings: protein: recombinant; tags: N-terminal GST; dsDNA, one strand shown
How it was run: as §1

[15] = target: T9, ELK4 (Homo sapiens, UniProt P28324-2 1-405); settings: protein: recombinant; tags: N-terminal GST; dsDNA, one strand shown
T9 sequence: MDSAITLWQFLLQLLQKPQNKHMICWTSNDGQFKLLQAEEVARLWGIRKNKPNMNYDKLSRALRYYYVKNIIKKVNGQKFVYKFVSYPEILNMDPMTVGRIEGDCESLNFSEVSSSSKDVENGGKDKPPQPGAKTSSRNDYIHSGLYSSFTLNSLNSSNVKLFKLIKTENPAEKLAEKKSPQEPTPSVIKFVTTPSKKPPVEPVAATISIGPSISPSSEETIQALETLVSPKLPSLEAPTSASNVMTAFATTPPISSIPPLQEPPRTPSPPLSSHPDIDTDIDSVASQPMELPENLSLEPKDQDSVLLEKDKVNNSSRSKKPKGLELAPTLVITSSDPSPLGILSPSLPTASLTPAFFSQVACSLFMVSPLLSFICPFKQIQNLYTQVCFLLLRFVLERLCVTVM
How it was run: as §1

[16] = target: T10, ETV2 (Homo sapiens, UniProt O00321 1-342); settings: protein: recombinant; tags: N-terminal GST; dsDNA, one strand shown
T10 sequence: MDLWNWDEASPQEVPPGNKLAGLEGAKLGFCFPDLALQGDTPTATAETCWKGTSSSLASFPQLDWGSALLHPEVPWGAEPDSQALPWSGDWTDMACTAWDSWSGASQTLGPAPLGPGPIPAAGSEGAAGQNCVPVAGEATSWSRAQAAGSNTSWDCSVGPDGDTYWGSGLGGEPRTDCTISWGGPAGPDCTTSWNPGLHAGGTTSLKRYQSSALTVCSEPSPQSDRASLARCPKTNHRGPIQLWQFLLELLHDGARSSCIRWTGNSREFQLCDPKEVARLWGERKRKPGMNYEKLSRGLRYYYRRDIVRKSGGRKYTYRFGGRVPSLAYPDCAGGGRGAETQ
How it was run: as §1

[17] = target: T11, ELF3 (Homo sapiens, UniProt P78545 1-371); settings: protein: recombinant; tags: N-terminal GST; dsDNA, one strand shown
T11 sequence: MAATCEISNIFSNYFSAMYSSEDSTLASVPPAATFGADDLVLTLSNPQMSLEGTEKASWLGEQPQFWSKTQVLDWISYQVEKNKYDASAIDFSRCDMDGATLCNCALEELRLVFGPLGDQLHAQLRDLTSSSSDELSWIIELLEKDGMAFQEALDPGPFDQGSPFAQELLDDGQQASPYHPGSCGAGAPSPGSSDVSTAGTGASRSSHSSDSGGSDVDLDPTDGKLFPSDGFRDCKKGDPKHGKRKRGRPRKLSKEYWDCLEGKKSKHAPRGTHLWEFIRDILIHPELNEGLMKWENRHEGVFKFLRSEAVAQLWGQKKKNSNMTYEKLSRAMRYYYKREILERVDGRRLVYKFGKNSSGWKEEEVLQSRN
How it was run: as §1

[18] = target: CRX (Homo sapiens, UniProt O43186 1-299); settings: protein: recombinant; tags: N-terminal GST; dsDNA, one strand shown
How it was run: as §1

[19] = target: ETV1 (Homo sapiens, UniProt P50549 1-477); settings: protein: recombinant; tags: N-terminal GST; dsDNA, one strand shown
How it was run: as §1

ETV1, sequence (P50549 whole entry): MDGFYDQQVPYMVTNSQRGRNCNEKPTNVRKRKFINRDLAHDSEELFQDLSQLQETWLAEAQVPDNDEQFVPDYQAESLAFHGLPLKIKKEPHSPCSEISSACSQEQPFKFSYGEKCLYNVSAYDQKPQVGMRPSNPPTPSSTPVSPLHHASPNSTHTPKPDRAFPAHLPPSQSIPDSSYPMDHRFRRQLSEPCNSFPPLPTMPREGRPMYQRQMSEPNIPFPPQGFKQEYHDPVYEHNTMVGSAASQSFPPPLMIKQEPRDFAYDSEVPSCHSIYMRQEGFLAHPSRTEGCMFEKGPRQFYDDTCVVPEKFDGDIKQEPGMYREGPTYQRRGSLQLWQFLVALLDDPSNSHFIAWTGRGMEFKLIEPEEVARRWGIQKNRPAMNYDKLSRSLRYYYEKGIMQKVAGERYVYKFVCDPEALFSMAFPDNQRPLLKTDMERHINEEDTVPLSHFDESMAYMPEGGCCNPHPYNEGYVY
ETV5, sequence (P41161 whole entry): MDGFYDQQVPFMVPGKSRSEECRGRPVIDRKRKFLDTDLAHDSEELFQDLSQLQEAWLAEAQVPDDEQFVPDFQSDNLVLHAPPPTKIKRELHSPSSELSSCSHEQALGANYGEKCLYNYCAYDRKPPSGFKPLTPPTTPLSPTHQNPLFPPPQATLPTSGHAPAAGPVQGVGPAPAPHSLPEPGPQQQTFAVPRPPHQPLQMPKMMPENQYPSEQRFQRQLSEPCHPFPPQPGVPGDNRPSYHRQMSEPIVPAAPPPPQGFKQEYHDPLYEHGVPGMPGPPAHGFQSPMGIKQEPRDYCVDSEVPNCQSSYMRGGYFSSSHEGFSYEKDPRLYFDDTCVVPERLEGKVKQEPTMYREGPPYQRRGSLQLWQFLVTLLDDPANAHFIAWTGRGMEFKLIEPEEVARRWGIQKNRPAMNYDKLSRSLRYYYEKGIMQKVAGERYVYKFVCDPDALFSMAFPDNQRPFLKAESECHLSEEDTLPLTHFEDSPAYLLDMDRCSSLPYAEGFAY
ELF4, sequence (Q99607 whole entry): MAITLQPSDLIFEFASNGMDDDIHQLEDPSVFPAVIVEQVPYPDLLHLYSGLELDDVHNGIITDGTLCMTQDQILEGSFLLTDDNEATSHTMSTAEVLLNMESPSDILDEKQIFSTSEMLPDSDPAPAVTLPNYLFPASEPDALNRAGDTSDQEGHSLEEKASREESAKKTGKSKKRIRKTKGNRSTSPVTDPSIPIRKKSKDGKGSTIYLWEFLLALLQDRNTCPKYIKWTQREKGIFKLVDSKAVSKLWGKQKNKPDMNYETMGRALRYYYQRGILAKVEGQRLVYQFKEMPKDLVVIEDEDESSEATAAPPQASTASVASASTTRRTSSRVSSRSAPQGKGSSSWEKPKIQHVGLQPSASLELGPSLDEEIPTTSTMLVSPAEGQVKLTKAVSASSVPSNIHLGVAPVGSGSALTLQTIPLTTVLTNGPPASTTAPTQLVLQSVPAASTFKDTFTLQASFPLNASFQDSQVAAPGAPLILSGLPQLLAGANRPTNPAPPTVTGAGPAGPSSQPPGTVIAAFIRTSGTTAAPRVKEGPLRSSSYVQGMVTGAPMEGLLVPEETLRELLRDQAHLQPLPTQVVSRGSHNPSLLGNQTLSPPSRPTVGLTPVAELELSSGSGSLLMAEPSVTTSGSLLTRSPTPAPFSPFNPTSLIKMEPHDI
SPIB, sequence (Q01892 whole entry): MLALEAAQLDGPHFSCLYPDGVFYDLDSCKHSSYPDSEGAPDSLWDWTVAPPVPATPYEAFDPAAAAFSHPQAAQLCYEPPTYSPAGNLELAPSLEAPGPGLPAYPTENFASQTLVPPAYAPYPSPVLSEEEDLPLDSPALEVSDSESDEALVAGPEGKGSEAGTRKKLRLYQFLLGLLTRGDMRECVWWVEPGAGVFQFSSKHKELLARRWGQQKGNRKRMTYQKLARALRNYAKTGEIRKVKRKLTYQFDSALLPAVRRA
HSF1, sequence (Q00613 whole entry): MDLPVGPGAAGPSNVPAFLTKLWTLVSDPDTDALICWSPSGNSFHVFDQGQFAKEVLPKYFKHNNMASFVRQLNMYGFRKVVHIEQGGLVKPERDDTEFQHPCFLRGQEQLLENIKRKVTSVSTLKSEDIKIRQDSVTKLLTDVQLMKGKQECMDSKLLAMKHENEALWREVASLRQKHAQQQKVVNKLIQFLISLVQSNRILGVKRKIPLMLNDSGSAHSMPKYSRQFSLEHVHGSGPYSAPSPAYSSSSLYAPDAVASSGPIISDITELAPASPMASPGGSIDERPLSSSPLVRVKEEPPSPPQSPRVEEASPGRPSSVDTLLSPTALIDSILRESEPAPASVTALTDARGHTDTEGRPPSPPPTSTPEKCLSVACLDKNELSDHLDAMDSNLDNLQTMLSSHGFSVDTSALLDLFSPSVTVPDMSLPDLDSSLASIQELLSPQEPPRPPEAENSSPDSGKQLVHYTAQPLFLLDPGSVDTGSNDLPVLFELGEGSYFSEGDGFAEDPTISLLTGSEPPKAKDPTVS
ELF1, sequence (P32519 whole entry): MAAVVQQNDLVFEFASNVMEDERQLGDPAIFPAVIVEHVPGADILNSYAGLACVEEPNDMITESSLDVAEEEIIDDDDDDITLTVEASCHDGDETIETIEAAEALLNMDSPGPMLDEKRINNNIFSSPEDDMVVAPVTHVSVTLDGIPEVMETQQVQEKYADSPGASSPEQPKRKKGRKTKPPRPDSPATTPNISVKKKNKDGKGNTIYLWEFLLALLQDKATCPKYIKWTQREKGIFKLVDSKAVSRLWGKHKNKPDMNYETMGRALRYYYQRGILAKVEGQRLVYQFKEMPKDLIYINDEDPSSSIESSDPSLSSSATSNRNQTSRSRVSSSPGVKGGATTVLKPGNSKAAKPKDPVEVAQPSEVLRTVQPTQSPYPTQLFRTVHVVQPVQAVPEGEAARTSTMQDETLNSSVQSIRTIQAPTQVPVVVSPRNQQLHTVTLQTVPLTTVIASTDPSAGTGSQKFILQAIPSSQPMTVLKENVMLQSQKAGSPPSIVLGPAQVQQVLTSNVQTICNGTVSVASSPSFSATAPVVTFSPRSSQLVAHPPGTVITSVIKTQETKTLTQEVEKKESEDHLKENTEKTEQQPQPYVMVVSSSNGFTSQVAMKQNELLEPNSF
CRX, sequence (O43186 whole entry): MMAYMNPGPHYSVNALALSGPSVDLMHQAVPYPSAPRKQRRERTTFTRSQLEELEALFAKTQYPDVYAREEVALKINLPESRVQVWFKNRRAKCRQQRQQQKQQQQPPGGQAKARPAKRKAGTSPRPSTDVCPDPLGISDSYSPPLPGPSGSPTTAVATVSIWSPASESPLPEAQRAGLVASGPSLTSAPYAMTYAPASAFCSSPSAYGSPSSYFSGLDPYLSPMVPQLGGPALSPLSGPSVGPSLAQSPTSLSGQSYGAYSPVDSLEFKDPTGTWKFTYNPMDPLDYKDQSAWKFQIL

TCCGTA
binding signal [1]: 1.57 fold enrichment (6-mer frequency, TF over GST control)
binding signal [2]: 1.63 fold enrichment (6-mer frequency, TF over GST control)
binding signal [3]: 1.59 fold enrichment (6-mer frequency, TF over GST control)
binding signal [4]: 1.52 fold enrichment (6-mer frequency, TF over GST control)
binding signal [5]: 1.59 fold enrichment (6-mer frequency, TF over GST control)
binding signal [6]: 1.6 fold enrichment (6-mer frequency, TF over GST control)
binding signal [7]: 1.69 fold enrichment (6-mer frequency, TF over GST control)
binding signal [8]: 1.58 fold enrichment (6-mer frequency, TF over GST control)
binding signal [9]: 1.62 fold enrichment (6-mer frequency, TF over GST control)
binding signal [10]: 1.43 fold enrichment (6-mer frequency, TF over GST control)
binding signal [11]: 1.62 fold enrichment (6-mer frequency, TF over GST control)
binding signal [12]: 1.1 fold enrichment (6-mer frequency, TF over GST control)
binding signal [13]: 1.56 fold enrichment (6-mer frequency, TF over GST control)
binding signal [14]: 1.47 fold enrichment (6-mer frequency, TF over GST control)
binding signal [15]: 1.6 fold enrichment (6-mer frequency, TF over GST control)
binding signal [16]: 1.63 fold enrichment (6-mer frequency, TF over GST control)
binding signal [17]: 1.47 fold enrichment (6-mer frequency, TF over GST control)
binding signal [18]: 1.21 fold enrichment (6-mer frequency, TF over GST control)
binding signal [19]: 1.47 fold enrichment (6-mer frequency, TF over GST control)

Reference: publication PMC7862700, “An all-to-all approach to the identification of sequence-specific readers for epigenetic DNA modifications on cytosine”
